Consider 88 sequences from the supplement of paper PMC4166925.

± gives the standard deviation of the averaged measurements. Whole data set: some 33,000 sequences, median “E-score (dimensionless, -0.5 to 0.5)” near -0.046, cut for the highest 2% near 0.36. The entries come from a sample that favours the highest values as a whole.
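Note: protein at 200 nM in PBS on universal double-stranded arrays.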

This experiment relates to T1, SpTbr T-box DNA-binding domain (GST fusion).
T1 sequence: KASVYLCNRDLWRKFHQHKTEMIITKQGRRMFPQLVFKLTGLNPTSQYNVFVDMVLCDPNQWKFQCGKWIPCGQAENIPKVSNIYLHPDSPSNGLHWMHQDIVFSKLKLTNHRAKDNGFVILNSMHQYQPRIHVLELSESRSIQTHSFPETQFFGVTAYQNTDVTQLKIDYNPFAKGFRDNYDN
As to the kind of experiment: PBM E-score of 8-mer (E-score (dimensionless, -0.5 to 0.5)); Tbr is Tbrain of the sea star Patiria miniata (Pm) or the sea urchin Strongylocentrotus purpuratus (Sp); higher = stronger binding preference. The note with it: the construct has about 5 more residues each side. On the procedure: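 Universal protein-binding microarray (Agilent AMADID 016060, 60-bp probes with a 35-bp variable region) incubated with 200 nM GST-fused Strongylocentrotus purpuratus Tbr T-box DNA-binding domain (residues 362-554) in PBS pH 7.5. Scored for every ungapped 8-mer (given with its reverse complement) as E-score (range -0.5 to 0.5; >0.45 counts as bound) and Z-score of median probe intensity. Two replicate arrays (datasets 1 and 2).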
With GCGAGAGA, the “PBM E-score of 8-mer” value worked out at 0.203 ± 0.061.

Take AAGGGTAG: the “PBM E-score of 8-mer” value was -0.0117 ± 0.11.

On to GTCACCTA, for which the “PBM E-score of 8-mer” value is 0.392 ± 0.017.

Consider ACAACACC, for which the “PBM E-score of 8-mer” value stood at 0.424 ± 0.011.

Take AACCTACG: the “PBM E-score of 8-mer” value is -0.159 ± 0.083.

Take GAACTTGA: the “PBM E-score of 8-mer” value is -0.0691 ± 0.0032.

On to GACCTTGC, for which the “PBM E-score of 8-mer” value amounted to -0.153 ± 0.0056.

AGTGACAC: the “PBM E-score of 8-mer” value was found to be 0.435 ± 0.0092.

Take CATCTCTA: the “PBM E-score of 8-mer” value is -0.0506 ± 0.074.

As for CACAGACC, the “PBM E-score of 8-mer” value came out at -0.0948 ± 0.053.

ACACACCA: the “PBM E-score of 8-mer” value is 0.287 ± 0.013.

For the sequence CCAGCCGG, the “PBM E-score of 8-mer” value is -0.00031 ± 0.015.

Turning to GCAGGTAA, the “PBM E-score of 8-mer” value was determined as -0.0374 ± 0.063.

For AGCAACCA, the “PBM E-score of 8-mer” value was -0.0779 ± 0.012.

Consider AAATGTGT, for which the “PBM E-score of 8-mer” value worked out at 0.435 ± 0.0081.

Take ACACTTAA: the “PBM E-score of 8-mer” value is 0.336 ± 0.027.

As for AGAGTGGG, the “PBM E-score of 8-mer” value was found to be -0.128 ± 0.066.

As to ATGTGCCG, the “PBM E-score of 8-mer” value was 0.175 ± 0.032.

In the case of ATGTGAAA, the “PBM E-score of 8-mer” value was 0.263 ± 0.03.

For CGTGCTAC, the “PBM E-score of 8-mer” value is 0.128 ± 0.0037.

Regarding CGTTGGGC, the “PBM E-score of 8-mer” value was found to be -0.255 ± 0.022.

Turning to ACTGGTAC, the “PBM E-score of 8-mer” value came out at -0.0857 ± 0.01.

Turning to CGTTAAAA, the “PBM E-score of 8-mer” value was 0.0585 ± 0.1.

In the case of ATTAGCAA, the “PBM E-score of 8-mer” value was -0.0446 ± 0.11.

For the sequence GAACACTA, the “PBM E-score of 8-mer” value was 0.013 ± 0.018.

In the case of GTGTTAAA, the “PBM E-score of 8-mer” value came out at 0.395 ± 0.026.

On to ATTCACCG, for which the “PBM E-score of 8-mer” value stood at 0.0187 ± 0.041.

As for TGTGTCAA, the “PBM E-score of 8-mer” value was 0.398 ± 0.011.

On to ACCATTGA, for which the “PBM E-score of 8-mer” value was 0.0727 ± 0.061.

For the sequence CTTCTCTC, the “PBM E-score of 8-mer” value is 0.08 ± 0.04.

In the case of ACAAGGTC, the “PBM E-score of 8-mer” value came out at 0.202 ± 0.026.

For TCACGCGA, the “PBM E-score of 8-mer” value came to 0.3949 ± 0.0026.

Take CACAGTTA: the “PBM E-score of 8-mer” value was determined as 0.147 ± 0.022.

Regarding GATTCACC, the “PBM E-score of 8-mer” value stood at -0.0546 ± 0.0018.

For GAACTTAC, the “PBM E-score of 8-mer” value came to -0.0233 ± 0.034.

In the case of GAGTGCGA, the “PBM E-score of 8-mer” value came to 0.411 ± 0.021.

As for TATTCGCA, the “PBM E-score of 8-mer” value turned out to be 0.369 ± 0.0054.

For the sequence CTTCTAAC, the “PBM E-score of 8-mer” value is 0.16 ± 0.038.

Regarding AAGCAAGG, the “PBM E-score of 8-mer” value stood at -0.0863 ± 0.017.

With GACAACAA, the “PBM E-score of 8-mer” value came out at 0.215 ± 0.015.

Regarding CCACCACC, the “PBM E-score of 8-mer” value was 0.101 ± 0.038.

For CACTTGCA, the “PBM E-score of 8-mer” value was 0.336 ± 0.012.

With CAGATTGA, the “PBM E-score of 8-mer” value is -0.076 ± 0.021.

With GCCGCGAA, the “PBM E-score of 8-mer” value was 0.343 ± 0.0045.

In the case of GTGAGAAA, the “PBM E-score of 8-mer” value came out at 0.441 ± 0.016.

CTAGCACA: the “PBM E-score of 8-mer” value is 0.271 ± 0.018.

In the case of GGTGAGGA, the “PBM E-score of 8-mer” value was found to be 0.384 ± 0.0073.

For CACAACTC, the “PBM E-score of 8-mer” value was found to be 0.25 ± 0.0039.

Turning to ACTCTTTA, the “PBM E-score of 8-mer” value worked out at 0.0329 ± 0.022.

Take CTTTCAGC: the “PBM E-score of 8-mer” value is -0.162 ± 0.032.

Take CCACCTCC: the “PBM E-score of 8-mer” value amounted to 0.324 ± 0.0077.

For AAGTTTGA, the “PBM E-score of 8-mer” value was -0.0385 ± 0.021.

In the case of CACCTGGC, the “PBM E-score of 8-mer” value came to 0.389 ± 0.021.

As for AAGGTGCC, the “PBM E-score of 8-mer” value amounted to 0.364 ± 0.0073.

In the case of GGGGTGAC, the “PBM E-score of 8-mer” value is 0.293 ± 0.043.

Turning to CGTTCGCC, the “PBM E-score of 8-mer” value was found to be 0.11 ± 0.024.

On to ACGTGTAG, for which the “PBM E-score of 8-mer” value is 0.133 ± 0.068.

Turning to GGGTGTAC, the “PBM E-score of 8-mer” value was -0.0335 ± 0.078.

Consider CGGCGATA, for which the “PBM E-score of 8-mer” value is 0.094 ± 0.028.

GGTACTCA: the “PBM E-score of 8-mer” value came out at -0.0116 ± 0.057.

Regarding CCTAACAC, the “PBM E-score of 8-mer” value was 0.4165 ± 0.0028.

As to CCGCGACG, the “PBM E-score of 8-mer” value was 0.0384 ± 0.061.

Consider CCAAAGGA, for which the “PBM E-score of 8-mer” value stood at -0.262 ± 0.032.

In the case of ACACCTAT, the “PBM E-score of 8-mer” value is 0.4592 ± 0.0012.

Regarding CTCAGCAC, the “PBM E-score of 8-mer” value is 0.171 ± 0.0069.

ACGCAACA: the “PBM E-score of 8-mer” value is 0.121 ± 0.024.

Regarding AGCGCGAA, the “PBM E-score of 8-mer” value came out at 0.405 ± 0.019.

With TACACCGA, the “PBM E-score of 8-mer” value worked out at 0.118 ± 0.1.

Consider GGCAACAA, for which the “PBM E-score of 8-mer” value was 0.13 ± 0.019.

Take AGGTTTAA: the “PBM E-score of 8-mer” value amounted to -0.0723 ± 0.017.

Regarding CACCCCTA, the “PBM E-score of 8-mer” value was 0.212 ± 0.022.

With AGGGTGTA, the “PBM E-score of 8-mer” value worked out at 0.307 ± 0.035.

CTGAGGAC: the “PBM E-score of 8-mer” value was 0.0509 ± 0.03.

Consider GCCGACCC, for which the “PBM E-score of 8-mer” value was -0.201 ± 0.12.

Take AGCATCTG: the “PBM E-score of 8-mer” value stood at -0.116 ± 0.028.

As for CCTCCATC, the “PBM E-score of 8-mer” value was -0.0262 ± 0.042.

In the case of GACAGTGC, the “PBM E-score of 8-mer” value is 0.152 ± 0.025.

As for GTCACACA, the “PBM E-score of 8-mer” value was found to be 0.409 ± 0.03.

Take CGTCGAGA: the “PBM E-score of 8-mer” value is -0.0352 ± 0.014.

Consider GCCTCACA, for which the “PBM E-score of 8-mer” value was 0.292 ± 0.0099.

As to AGCGTCAA, the “PBM E-score of 8-mer” value was 0.317 ± 0.0075.

On to AGTGTCAA, for which the “PBM E-score of 8-mer” value was 0.453 ± 0.0054.

Take GGTAGCTA: the “PBM E-score of 8-mer” value was -0.314 ± 0.032.

Take CAACTCTG: the “PBM E-score of 8-mer” value was 0.225 ± 0.013.

On to CAGTGTCA, for which the “PBM E-score of 8-mer” value was determined as 0.3068 ± 0.002.

For GCTTTACA, the “PBM E-score of 8-mer” value turned out to be 0.0266 ± 0.031.

As for ATCGAGGC, the “PBM E-score of 8-mer” value amounted to -0.0694 ± 0.048.

On to TCCGTGAA, for which the “PBM E-score of 8-mer” value turned out to be 0.16 ± 0.012.
